Data from paper PMC7862700, “An all-to-all approach to the identification of sequence-specific readers for epigenetic DNA modifications on cytosine”.

Key:
Assay in all cases: DAPPL (digital affinity profiling via proximity ligation, sequencing); 10 mM Tris-HCl pH 7.5, 50 mM NaCl, 1 mM DTT, 4% glycerol, room temperature, 30 min; GST-TFs on glutathione beads, 16-mer random dsDNA library, 0.1% formaldehyde crosslink after washing; high values mean tight binding
Conditions in all cases: protein: recombinant; tags: N-terminal GST; dsDNA, one strand shown
[1] = molecular target: T1, FLI1 (Homo sapiens, UniProt Q01543 1-452)
T1 sequence: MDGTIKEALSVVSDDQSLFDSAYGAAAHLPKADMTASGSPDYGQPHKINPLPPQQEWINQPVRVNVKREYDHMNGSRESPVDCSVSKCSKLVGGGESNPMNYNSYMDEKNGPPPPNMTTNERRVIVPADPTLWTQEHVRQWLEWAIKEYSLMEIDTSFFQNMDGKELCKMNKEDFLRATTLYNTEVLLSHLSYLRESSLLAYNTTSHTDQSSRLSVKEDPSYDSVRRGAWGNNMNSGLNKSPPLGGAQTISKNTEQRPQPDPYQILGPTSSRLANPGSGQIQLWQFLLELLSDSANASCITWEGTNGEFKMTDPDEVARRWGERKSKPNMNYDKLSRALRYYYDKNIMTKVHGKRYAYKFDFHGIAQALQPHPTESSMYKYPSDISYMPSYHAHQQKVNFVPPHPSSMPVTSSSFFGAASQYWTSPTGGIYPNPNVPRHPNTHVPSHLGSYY
Outline: (§1)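 Binding signal is defined as a hexamer's read frequency for one factor over its frequency for the tag-only sample. To obtain reads, GST-fused human transcription factors were expressed in yeast, captured on glutathione beads, barcoded with DNA and pooled with that sample. Pools met 200 nmole of a 16-mer random double-stranded DNA library in Tris/NaCl/DTT/glycerol buffer for 30 min at room temperature before washing, 0.1% formaldehyde crosslinking, proximity ligation (BsaI/T4 ligase, 1 h, 37 °C), PCR and Illumina NextSeq500 sequencing.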

[2] = molecular target: T2, ELK1 (Homo sapiens, UniProt P19419 1-428)
T2 sequence: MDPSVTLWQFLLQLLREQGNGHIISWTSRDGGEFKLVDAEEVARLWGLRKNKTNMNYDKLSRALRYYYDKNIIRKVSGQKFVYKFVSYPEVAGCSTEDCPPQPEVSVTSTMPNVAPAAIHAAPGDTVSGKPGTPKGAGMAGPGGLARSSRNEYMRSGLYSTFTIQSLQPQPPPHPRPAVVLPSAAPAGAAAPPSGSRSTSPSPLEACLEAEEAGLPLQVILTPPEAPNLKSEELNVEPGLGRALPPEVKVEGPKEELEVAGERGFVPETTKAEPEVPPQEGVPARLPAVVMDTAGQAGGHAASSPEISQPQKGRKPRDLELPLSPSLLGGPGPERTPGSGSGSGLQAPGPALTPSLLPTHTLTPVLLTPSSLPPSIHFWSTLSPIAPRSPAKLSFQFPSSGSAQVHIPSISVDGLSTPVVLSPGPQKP
Outline: as §1

[3] = molecular target: T3, GABPA (Homo sapiens, UniProt Q06546 1-454)
T3 sequence: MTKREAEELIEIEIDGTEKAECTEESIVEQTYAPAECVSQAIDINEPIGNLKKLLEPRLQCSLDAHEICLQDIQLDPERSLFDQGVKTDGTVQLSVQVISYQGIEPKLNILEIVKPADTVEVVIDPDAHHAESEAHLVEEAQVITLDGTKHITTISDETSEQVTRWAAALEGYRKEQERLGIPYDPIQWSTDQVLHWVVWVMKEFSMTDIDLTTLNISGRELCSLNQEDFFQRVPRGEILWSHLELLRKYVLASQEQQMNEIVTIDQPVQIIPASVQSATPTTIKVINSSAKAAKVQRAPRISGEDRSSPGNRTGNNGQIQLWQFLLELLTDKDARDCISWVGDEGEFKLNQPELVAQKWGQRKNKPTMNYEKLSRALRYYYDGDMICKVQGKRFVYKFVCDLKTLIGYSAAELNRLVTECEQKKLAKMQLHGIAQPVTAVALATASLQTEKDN
Outline: as §1

[4] = molecular target: T4, ERG (Homo sapiens, UniProt P11308 1-479)
T4 sequence: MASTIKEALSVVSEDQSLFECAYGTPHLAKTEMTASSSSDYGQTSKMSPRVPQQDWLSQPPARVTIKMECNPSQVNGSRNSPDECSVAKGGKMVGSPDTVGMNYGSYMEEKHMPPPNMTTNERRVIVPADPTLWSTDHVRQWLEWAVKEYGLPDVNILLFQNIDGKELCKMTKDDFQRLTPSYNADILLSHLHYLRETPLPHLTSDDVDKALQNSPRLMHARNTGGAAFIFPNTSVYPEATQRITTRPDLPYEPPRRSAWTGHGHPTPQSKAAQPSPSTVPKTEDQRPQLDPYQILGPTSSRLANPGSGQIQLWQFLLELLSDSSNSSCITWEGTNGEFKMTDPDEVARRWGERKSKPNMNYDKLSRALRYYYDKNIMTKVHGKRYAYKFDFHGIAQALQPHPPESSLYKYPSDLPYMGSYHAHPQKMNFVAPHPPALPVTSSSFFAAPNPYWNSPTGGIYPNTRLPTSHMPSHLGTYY
Outline: as §1

[5] = molecular target: ELF1 (Homo sapiens, UniProt P32519 1-619)
ELF1, sequence (P32519 whole entry): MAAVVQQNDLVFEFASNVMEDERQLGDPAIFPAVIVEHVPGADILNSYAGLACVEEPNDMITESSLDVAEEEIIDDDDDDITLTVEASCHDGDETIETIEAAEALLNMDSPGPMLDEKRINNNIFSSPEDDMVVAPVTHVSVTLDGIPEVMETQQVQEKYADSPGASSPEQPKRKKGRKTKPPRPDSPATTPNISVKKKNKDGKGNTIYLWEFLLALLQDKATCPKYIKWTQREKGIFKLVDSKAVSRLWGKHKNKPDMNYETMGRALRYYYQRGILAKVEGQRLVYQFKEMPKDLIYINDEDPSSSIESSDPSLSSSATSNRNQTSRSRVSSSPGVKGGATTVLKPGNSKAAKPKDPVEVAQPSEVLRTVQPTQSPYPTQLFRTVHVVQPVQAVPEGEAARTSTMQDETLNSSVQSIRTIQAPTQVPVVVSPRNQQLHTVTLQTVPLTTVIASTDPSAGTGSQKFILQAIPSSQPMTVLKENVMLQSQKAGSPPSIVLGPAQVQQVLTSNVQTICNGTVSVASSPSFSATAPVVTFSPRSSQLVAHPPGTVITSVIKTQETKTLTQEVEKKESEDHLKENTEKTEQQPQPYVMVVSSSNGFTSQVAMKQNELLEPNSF
Outline: as §1

[6] = molecular target: T5, EHF (Homo sapiens, UniProt Q9NZC4 1-300)
T5 sequence: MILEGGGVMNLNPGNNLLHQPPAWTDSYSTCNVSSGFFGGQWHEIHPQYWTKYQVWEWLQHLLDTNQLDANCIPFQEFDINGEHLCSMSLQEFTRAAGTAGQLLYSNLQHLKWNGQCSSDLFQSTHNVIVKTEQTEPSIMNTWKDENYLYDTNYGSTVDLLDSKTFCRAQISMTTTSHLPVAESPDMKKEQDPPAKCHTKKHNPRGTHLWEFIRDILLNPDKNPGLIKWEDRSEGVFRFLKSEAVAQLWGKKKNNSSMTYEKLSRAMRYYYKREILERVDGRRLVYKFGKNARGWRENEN
Outline: as §1

[7] = molecular target: SPI1 (Homo sapiens, UniProt P17947 1-270)
Outline: as §1

[8] = molecular target: SPIB (Homo sapiens, UniProt Q01892 1-262)
SPIB, sequence (Q01892 whole entry): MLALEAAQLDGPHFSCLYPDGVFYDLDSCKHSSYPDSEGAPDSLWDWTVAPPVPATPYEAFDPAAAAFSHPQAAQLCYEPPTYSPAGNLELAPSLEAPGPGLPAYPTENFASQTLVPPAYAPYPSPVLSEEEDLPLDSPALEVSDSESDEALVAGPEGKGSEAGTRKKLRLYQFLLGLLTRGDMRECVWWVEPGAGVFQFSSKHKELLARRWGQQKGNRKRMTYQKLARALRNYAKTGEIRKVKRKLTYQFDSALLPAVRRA
Outline: as §1

[9] = molecular target: T6, ELK3 (Homo sapiens, UniProt P41970 1-407)
T6 sequence: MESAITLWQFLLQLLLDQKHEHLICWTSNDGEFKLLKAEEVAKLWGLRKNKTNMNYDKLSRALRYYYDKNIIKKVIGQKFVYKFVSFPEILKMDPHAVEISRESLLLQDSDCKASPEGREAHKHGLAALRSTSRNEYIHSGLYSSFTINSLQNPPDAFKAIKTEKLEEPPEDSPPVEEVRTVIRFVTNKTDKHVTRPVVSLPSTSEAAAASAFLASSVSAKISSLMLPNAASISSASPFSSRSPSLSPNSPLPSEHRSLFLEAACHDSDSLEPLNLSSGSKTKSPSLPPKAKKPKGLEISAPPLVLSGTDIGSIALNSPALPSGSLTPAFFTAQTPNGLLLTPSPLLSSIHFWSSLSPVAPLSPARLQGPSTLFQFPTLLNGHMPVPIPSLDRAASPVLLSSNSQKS
Outline: as §1

Row | Sequence | binding signal [1] | binding signal [2] | binding signal [3] | binding signal [4] | binding signal [5] | binding signal [6] | binding signal [7] | binding signal [8] | binding signal [9]
1 | CTGACA | 1.19 fold enrichment (6-mer frequency, TF over GST control) | 1.18 fold enrichment (6-mer frequency, TF over GST control) | 1.2 fold enrichment (6-mer frequency, TF over GST control) | 1.22 fold enrichment (6-mer frequency, TF over GST control) | 1.27 fold enrichment (6-mer frequency, TF over GST control) | 1.32 fold enrichment (6-mer frequency, TF over GST control) | 1.26 fold enrichment (6-mer frequency, TF over GST control) | 1.17 fold enrichment (6-mer frequency, TF over GST control) | 1.24 fold enrichment (6-mer frequency, TF over GST control)
2 | CTCGCG | 1.47 fold enrichment (6-mer frequency, TF over GST control) | 1.35 fold enrichment (6-mer frequency, TF over GST control) | 1.55 fold enrichment (6-mer frequency, TF over GST control) | 1.42 fold enrichment (6-mer frequency, TF over GST control) | 1.41 fold enrichment (6-mer frequency, TF over GST control) | 1.32 fold enrichment (6-mer frequency, TF over GST control) | 1.39 fold enrichment (6-mer frequency, TF over GST control) | 1.45 fold enrichment (6-mer frequency, TF over GST control) | 1.34 fold enrichment (6-mer frequency, TF over GST control)
3 | CTGCGT | 1.12 fold enrichment (6-mer frequency, TF over GST control) | 1.15 fold enrichment (6-mer frequency, TF over GST control) | 1.16 fold enrichment (6-mer frequency, TF over GST control) | 1.13 fold enrichment (6-mer frequency, TF over GST control) | 1.17 fold enrichment (6-mer frequency, TF over GST control) | 1.18 fold enrichment (6-mer frequency, TF over GST control) | 1.16 fold enrichment (6-mer frequency, TF over GST control) | 1.12 fold enrichment (6-mer frequency, TF over GST control) | 1.24 fold enrichment (6-mer frequency, TF over GST control)
4 | TGACCT | 1.75 fold enrichment (6-mer frequency, TF over GST control) | 1.82 fold enrichment (6-mer frequency, TF over GST control) | 1.81 fold enrichment (6-mer frequency, TF over GST control) | 1.73 fold enrichment (6-mer frequency, TF over GST control) | 1.84 fold enrichment (6-mer frequency, TF over GST control) | 1.86 fold enrichment (6-mer frequency, TF over GST control) | 1.7 fold enrichment (6-mer frequency, TF over GST control) | 1.56 fold enrichment (6-mer frequency, TF over GST control) | 1.6 fold enrichment (6-mer frequency, TF over GST control)
5 | GCCTTT | 1.33 fold enrichment (6-mer frequency, TF over GST control) | 1.3 fold enrichment (6-mer frequency, TF over GST control) | 1.32 fold enrichment (6-mer frequency, TF over GST control) | 1.2 fold enrichment (6-mer frequency, TF over GST control) | 1.28 fold enrichment (6-mer frequency, TF over GST control) | 1.35 fold enrichment (6-mer frequency, TF over GST control) | 1.49 fold enrichment (6-mer frequency, TF over GST control) | 1.35 fold enrichment (6-mer frequency, TF over GST control) | 1.27 fold enrichment (6-mer frequency, TF over GST control)
6 | GGATGT | 1.5 fold enrichment (6-mer frequency, TF over GST control) | 1.7 fold enrichment (6-mer frequency, TF over GST control) | 1.39 fold enrichment (6-mer frequency, TF over GST control) | 1.82 fold enrichment (6-mer frequency, TF over GST control) | 1.44 fold enrichment (6-mer frequency, TF over GST control) | 1.74 fold enrichment (6-mer frequency, TF over GST control) | 1.53 fold enrichment (6-mer frequency, TF over GST control) | 1.61 fold enrichment (6-mer frequency, TF over GST control) | 1.65 fold enrichment (6-mer frequency, TF over GST control)
7 | ACTGCA | 1.1 fold enrichment (6-mer frequency, TF over GST control) | 1.17 fold enrichment (6-mer frequency, TF over GST control) | 1.05 fold enrichment (6-mer frequency, TF over GST control) | 1.09 fold enrichment (6-mer frequency, TF over GST control) | 1.19 fold enrichment (6-mer frequency, TF over GST control) | 1.12 fold enrichment (6-mer frequency, TF over GST control) | 1.27 fold enrichment (6-mer frequency, TF over GST control) | 1.15 fold enrichment (6-mer frequency, TF over GST control) | 1.11 fold enrichment (6-mer frequency, TF over GST control)
